This experiment deals with Plasmodium falciparum. The experiment can be described thus: GSK_TCMDC: Inhibition of Plasmodium falciparum 3D7 in whole red blood cells, using parasite LDH activity as an index of growth. Test compounds present at 2uM. It counts as functional.
In the case of `CCCC(CC)n1ccc2c3c(N)nc(N)nc3ccc21.CS(=O)(=O)O` (centres undefined), the Inhibition is 94%.
With `COc1ccc(NC(=O)[C@H](Cc2ccccc2)Nc2cc(C)nc(NCc3ccccc3C)n2)cc1.O=C(O)C(F)(F)F`, the Inhibition came to 100%.
Under `Cc1ccc(C(c2nnnn2C2CCCC2)N(Cc2ccco2)Cc2ccccc2Cl)cc1` (centres undefined) stands 85%.
`CCOc1ccc(-c2nonc2NC(=O)c2ccc(Cl)cc2)cc1OCC` had an Inhibition of 94%.
On to `CCOc1ccccc1C1CCN(CCCCNC(=O)c2ccc(NC(=O)c3ccc(Cl)cc3)cc2)CC1`, for which the Inhibition worked out at 95%.
Under `Cc1cc(N[C@@H](CC(C)C)C(=O)NCCOc2ccccc2)nc(Nc2ccccc2)n1.O=C(O)C(F)(F)F` stands 93%; under `CCC(COCc1ccc(Cl)cc1)N(C)CCN(C)C(CC)COCc1ccc(Cl)cc1.Cl` (centres undefined), 95%; under `Cc1cccc2nc(-c3cccc(-c4ccc(NC(=O)c5cccnc5)cc4)c3)[nH]c12`, 100%.
For the molecule `COc1c(O)cc2oc(-c3ccc(O)cc3)cc(=O)c2c1O` [HISPIDULIN], the Inhibition stood at 96%.
`Cc1ccc(F)cc1S(=O)(=O)N1CCCCC(c2ccc(C(F)(F)F)cc2)=N1`: the Inhibition is given as 82%.
Turning to `COc1ccc(Nc2nc(=Nc3ccccc3)nc(NN=Cc3cc(Cl)ccc3O)[nH]2)cc1`, the Inhibition is listed as 100%.
The molecule `CC(C)CCN1CCC(Oc2ccc(NC(=O)c3ccco3)cc2Cl)CC1.O=C(O)C(F)(F)F` showed an Inhibition of 95%.
Molecule `COc1ccccc1NC(=O)c1cc(C(=O)c2cc(Cl)ccc2O)cn(-c2ccccc2OC)c1=O` gave an Inhibition of 92%.
Under `CC(CNC1CCN(CCn2c(=O)ccc3ccc(F)cc32)CC1)c1ccccc1` (centres undefined) stands 85%.

The Inhibition is the drop in the measured response relative to a control, in per cent. Read a low Inhibition as little suppression.

For the origin of these results see ChEMBL document CHEMBL1157539, “Thousands of chemical starting points for antimalarial lead identification” (Nature, 2010).
